Vaccinia mCherry – vaccinia inhibition (mCherry reporter); Potency, µM (series often up to 36.5 µM), without a hit: at the highest dose activity change, negative = inhibition, most hits filed as inhibitors; Vaccinia virus mCherry reporter infection, fluorescence; AID 720579; 310,000 compounds, 0.63% hits; calls by dose curve; tested in A549 cells; also: nearly all actives have a fitted effect of over 35% in size
VACV Venus inh – inhibitors of vaccinia virus (Venus reporter) | 330,000 compounds, 0.46% hits | Vaccinia virus Venus reporter expression, fluorescence | Potency, µM (series often up to 36.5 µM), inactives show top-dose activity change, negative = inhibition, actives largely listed as inhibitors | AID 720580; calls by dose curve; tested in A549 cells; also: nearly all actives have a fitted effect of over 30% in size
Pf growth 48h – inhibits P. falciparum growth in the first generation, 48 h; P. falciparum luciferase growth in erythrocytes, 48 h; AID 504832; Potency, µM (series often up to 28.7 µM), without a hit: top-dose activity change, negative = inhibition, actives largely listed as inhibitors; 310,000 compounds, 5.9% hits
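In quantitative HTS format, infected erythrocytes bearing luciferase-reporter parasites were treated for a single generation at 37 C. Luminescence after adding detection reagent served as the growth measure.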
AMA1-RON2 inh – AMA1-RON2 (P. falciparum) interaction inhibition; AlphaScreen AMA1-biotinylated RON2 peptide binding; Potency, µM (titrated, usually from 58.2 µM), for the others: at the highest dose activity change, negative = inhibition, usual class: inhibitors; 360,000 compounds, 0.2% hits; AID 720542;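 also: 0% = vehicle wells and -100% = peptide control; nearly all actives have a fitted effect of over 45% in size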
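AMA1 (3D7) with his tag at 25 nM final met compounds first, then biotinylated RON2 peptide at 25 nM; detection used donor plus acceptor beads, 10 µg/mL apiece, read by AlphaScreen after 30 min at room temperature.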
Pf growth 96h – P. falciparum growth inhibition at 96 hour, primary screen for plastid delayed-death inhibitors | P. falciparum luciferase reporter growth, 96 h | Potency, µM (highest dose often 28.7 µM), for the others: at the highest dose activity change, negative = inhibition, usual class: inhibitors | 320,000 compounds, 6.9% hits
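Parasite growth measured via integrated firefly luciferase reporter in P. falciparum. Infected erythrocytes at 2% hematocrit, 0.05% parasitemia final were treated 96 hours at 37 C under 5% CO2, and luminescence was read.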
Numbers without * were called inactive; i = inactive; u = inconclusive; x = no result given; [ ] = another dose, or the depositor's remark. An excerpt weighted towards active compounds, which were near 8.7% of everything screened. Unless noted, calls follow the shape of the dose curve; as a rule, active = well fitted curve in the direction sought with a large enough effect; inconclusive = small, poorly fitted or top-dose-only effect, or another doubt; inactive = no such curve, though single readings can be large; an effect the other way counts as inactive or inconclusive. Unless noted, % is scaled to controls: 0 for no effect and ±100 for the full control effect; potency is read from the fitted curve at half-maximal effect.

SMILES	Vaccinia mCherry	VACV Venus inh	Pf growth 48h	AMA1-RON2 inh	Pf growth 96h
Cc1nc2cc(NC(=O)[C@@H]3C[C@@H](Sc4ccccn4)CN3Cc3ccccc3)ccc2s1	-14%	-4%	x	x	x
CCOCCc1nn2c(=O)cc(COC(=O)c3ccccc3NC(=O)c3ccc(C)cc3)nc2s1	-9%	-13%	x	x	x
CCOC(=O)C1=C(N)Oc2c(oc(CO)cc2=O)C1c1ccc(F)cc1 (centres undefined)	x	-15%	u	-1%	-9%
CCOC(=O)c1c(NC(=O)c2cccs2)sc2c1CCCC2	-18%	-9%	0%	-13%	x
CCOc1ccc2nc(SCC(=O)NCc3ccco3)sc2c1	x	x	8.3µM*	u	-6%
COc1ccc(CNC(=O)CCc2c(C)c3cc4c(C)c(C)oc4cc3oc2=O)cc1	u	-27%	x	x	x
COc1ccc(-n2c(SCC(=O)NCc3ccccc3)nc3c([nH]c4ccccc43)c2=O)cc1	-8%	-1%	x	x	x
Cc1cccc(Nc2nnc(-c3ccc(C)c(S(=O)(=O)N4CCN(C)CC4)c3)c3ccccc23)c1	u	-29%	x	x	x
CCOc1ccccc1NC(=O)C1CCCN(S(=O)(=O)c2cccs2)C1 (centres undefined)	-3%	2%	x	x	x
Cc1ccc2nc(NC(=O)C3CCCN(S(=O)(=O)c4cccnc4)C3)sc2c1 (centres undefined)	x	x	13µM*	-1%	8%
COc1cc(C(=O)Nc2nc3ccccc3[nH]2)cc(OC)c1OC	x	x	u	40%	9.3µM*
CC(C)c1ccc(N(CC(=O)O)S(=O)(=O)c2ccc3[nH]c(=O)c(=O)[nH]c3c2)cc1	-13%	-5%	x	x	x
Cc1c(O)c(CN2CCCCC2)cc2c1oc(=O)c1ccccc12	-12%[1.46 µM]	-14%	0.33µM*	-14%	0.47µM*
CC1(C)Cc2c(sc3c2c(=N)n(Cc2ccco2)c(=O)n3CC(=O)Nc2cccc(Cl)c2)CO1	x	-19%	u	-6%	10µM*
COc1cc(CN2CCC(CO)(CCOc3ccccc3)CC2)cc(OC)c1OC	x	x	5.9µM*	-4%	9%
Cc1ccc(C)c(CSc2nnc3[nH]c(=O)cc(-c4ccccc4)n23)c1	-13%	-5%	x	x	x
COc1ccccc1CNC(=O)C1CCN(S(=O)(=O)c2ccc(N3CCCC3=O)cc2)CC1	x	x	12µM*	4%	15µM*
Cn1c(=O)c2c(ncn2CCN(CCO)Cc2ccccc2)n(C)c1=O	x	x	7%	-12%	7.4µM*
Brc1ccc2ncnc(NCc3ccco3)c2c1	-1%	-27%	9%	6%	x
CCN(CC)S(=O)(=O)c1ccc(N2CCOCC2)c(NC(=O)COc2ccc(OC)cc2)c1	x	x	u	-8%	u
Cc1ccc(-c2cn3c(n2)sc2cc(C(=O)NC4CCCCCC4)ccc23)cc1	u	-19%	x	x	x
CCCCN(CCCC)C1=C(C(=O)c2ccccc2)N(C)S(=O)(=O)c2ccccc21	-5%	-10%	x	x	x
C=C1CCC[C@]2(C)C[C@H]3OC(=O)C(CNCC(OC)OC)[C@H]3CC12 (some centres undefined)	4.5µM*	u	0%	0%	-2%
CC(=O)SC1CC(=O)N(c2c(C)cccc2C)C1=O (centres undefined)	u	-10%	1.9µM*	-2%	13%
CCOc1ccc(NC(=O)C2=NN(c3ccccc3)C(=O)CC2)cc1S(=O)(=O)N1CCCCC1	x	x	12µM*	-8%	u
SMILES	Vaccinia mCherry	VACV Venus inh	Pf growth 48h	AMA1-RON2 inh	Pf growth 96h
COc1ccc(C(=O)NCCCN2CCCC2=O)cc1	-3%	3%	31%	-5%	x
Cc1sc2ccccc2[n+]1CCc1ccccc1	-15%	-7%	x	x	x
CCOCCCn1c(=S)[nH]c2cc(C(=O)N3CCN(C4CCCCC4)CC3)ccc2c1=O	-10%	-11%	1%	18%	5.2µM*
CCN(CC)C(=O)CC(c1ccc(N(C)C)cc1)c1c(OC)cc(OC)c2c(-c3ccccc3)cc(=O)oc12 (centres undefined)	u	u	3.7µM*	22µM*	2.1µM*
CCN(CC)CCN1C(=O)c2oc3ccccc3c(=O)c2C1c1ccc(C)cc1 (centres undefined)	x	-14%	3.3µM*	-2%	2.6µM*
Cc1ccc(CN2CCC(n3nccc3NC(=O)c3ccccc3C)CC2)o1	-12%	-4%	-19%	-5%	2.1µM*
Cc1c(-c2nnc(SCC(=O)Nc3ccccc3F)o2)nnn1-c1ccc(F)cc1	-17%[7.34 µM]	-1%[7.34 µM]	x	x	x
Cc1onc(-c2ccccc2Cl)c1C(=O)NCCn1c(C)cc2ccccc21	u	-10%	13µM*	-21%	10µM*
OC1(c2cccnc2)CCN(Cc2ccc3c(c2)CN(Cc2ccsc2)CCO3)CC1	-13%	-16%	x	x	x
O=S(=O)(c1ccc(Oc2ccc(Cl)cc2)nc1)N1CCOCC1	-16%	-3%	2%	-7%	36%
COc1ccc(-c2nc3scc(CCNS(=O)(=O)c4cccc(C(C)=O)c4)n3n2)cc1	-17%	-16%	x	x	x
c1ccc(Cn2c(CNc3nc4ccccc4n3CCN3CCOCC3)nc3ccccc32)cc1	x	x	12µM*	15%	9%[5.75 µM]
Cc1ccc(-n2nnnc2SCC(=O)NCC2(N3CCOCC3)CCCCC2)c(C)c1	-19%	u	13µM*	13%	u
O=c1oc2c(CN3CCOCC3)c(O)ccc2cc1-c1ccc(Cl)cc1	-13%[7.34 µM]	-7%[7.34 µM]	x	x	x
COc1ccc(C)cc1NC(=O)CSc1nnc(-c2ccc(C)cc2)o1	x	x	x	-1%	-8%
COc1cccc(-n2c(SCc3c(C)noc3C)nnc2-c2cccc(S(=O)(=O)N(C)C)c2)c1	4%	-7%	12µM*	-9%	u
CCN(CC)C(=O)C1c2ccccc2Oc2ccccc21	-2%	-13%	28%	36%	5.2µM*
Cc1c(C(=O)NN)[nH]c2ccc([N+](=O)[O-])cc12	-3%	u	-15%	79%	0%
COc1ccccc1-c1nc2c(c(SCc3ccc(F)cc3Cl)n1)Cc1c(CO)cnc(C)c1O2	-10%	-16%	x	x	x
CC(=O)NC12CC3CC(C1)CC(C(=O)Oc1ccc(N(C)S(=O)(=O)c4cc(C)ccc4C)cc1)(C3)C2	u	-2%	u	-8%	13µM*
CN(C)Cc1c(O)c(Cl)cc2c3c(c(=O)oc12)CCCC3	x	0%	x	u	-21%
COc1ccc(Cl)cc1NC(=O)CN(C)C(=O)c1cccc(-n2cnnn2)c1	x	x	-21%	0%	-6%
Cc1cccc(-c2cc3nc(C)cc(NCCCN(C)C)n3n2)c1	-23%	-14%	10µM*	2%	379%
COc1cccc(C2CN(c3ccc(F)cc3F)N=C2c2cccs2)c1OC (centres undefined)	x	x	5.9µM*	119%	12µM*
OCCN1CCN(Cc2ccc3c(c2)CN(Cc2ccc4ccccc4c2)CCO3)CC1	-11%	10%	x	x	x
CCOc1ccc(N(CC(=O)NCc2cccnc2)S(=O)(=O)c2ccc(F)cc2)cc1	i	-4%	-15%	19%	31%
COC(=O)c1cc2oc(C)cc2n1CC(=O)Nc1ccc(C)c(C)c1	-9%	-7%	0%	1%	1.7µM*

Screening data (PubChem BioAssay)
